ELG1 genotox = inducers of genotoxicity in HEK293T ELG1-luciferase cells; HEK293T ELG1-luciferase reporter, luminescence, 16 h; Potency, µM (doses to about 46 µM), usual class: activators; actives 1.3% (n = 330,000); note: nearly all actives have a fitted effect of over 60% in size
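Reporter readout depends on ELG1 protein level, which increases with genetic stress. After 16 hr compound exposure at 37 °C, luciferase activity was quantified using ONE-Glo.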
SMN2 splice up = SMN2 splice variant enhancement | Potency, µM (titrated, usually from 46.1 µM), hits mostly activators | actives 2.8% (n = 210,000) | HEK293 SMN2-luciferase splicing reporter, luminescence, 30-36 h | AID 1458; note: nearly all actives have a fitted effect of over 55% in size
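HEK293 cells carry an SMN2 […]–luciferase reporter in which exon 7 inclusion puts luciferase in frame. Cells were plated 10-12 h before compound addition, then incubated 30-36 h at 37C. ONE-Glo luminescence was read; sodium butyrate at 4.5 mM final served as control.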
FLuc counter = inhibits or activates purified firefly luciferase, miR-21 counter-screen | actives 6.9% (n = 360,000) | purified FLuc, Km substrates, luminescence inhibition | AID 588342 | Potency, µM (top dose mostly 57.5 µM), usual class: inhibitors; note: nearly all actives have a fitted effect of over 55% in size
Target sequence (P08659 whole entry, looked up): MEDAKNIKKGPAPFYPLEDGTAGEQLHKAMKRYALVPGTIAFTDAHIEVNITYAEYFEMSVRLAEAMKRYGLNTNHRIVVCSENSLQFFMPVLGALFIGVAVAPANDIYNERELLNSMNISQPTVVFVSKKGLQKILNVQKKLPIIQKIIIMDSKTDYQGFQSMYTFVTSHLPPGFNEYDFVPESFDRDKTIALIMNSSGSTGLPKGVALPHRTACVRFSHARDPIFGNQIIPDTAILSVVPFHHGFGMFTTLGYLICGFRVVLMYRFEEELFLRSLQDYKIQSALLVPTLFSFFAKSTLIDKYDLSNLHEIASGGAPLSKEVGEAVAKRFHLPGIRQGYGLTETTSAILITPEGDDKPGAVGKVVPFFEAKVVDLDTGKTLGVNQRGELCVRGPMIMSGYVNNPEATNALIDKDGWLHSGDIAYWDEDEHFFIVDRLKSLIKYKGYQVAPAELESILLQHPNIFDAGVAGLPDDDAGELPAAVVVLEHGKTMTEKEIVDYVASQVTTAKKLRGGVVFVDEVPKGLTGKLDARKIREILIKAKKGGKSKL
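Biochemical qHTS of compounds, final roughly 60 µM downward over six points, against 10 nM purified firefly luciferase using Km concentrations of substrates (10 uM D-luciferin, 10 uM ATP) in Tris acetate pH 7.5 buffer; luminescence output.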
NPC1 prom act = activators of NPC1 promoter; Potency, µM (titrated, usually from 9.22 µM), actives largely listed as activators; AID 485313; Huh7 NPC1 promoter luciferase reporter, 24 h; actives 2.4% (n = 320,000); note: nearly all actives have a fitted effect of over 60% in size
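NPC1 promoter–luciferase Huh7 cells; 24 h compound; luminescence.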
Rab9 promoter act = Rab9 promoter activation; actives 2.8% (n = 320,000); Potency, µM (series often up to 9.22 µM), most hits filed as activators; Huh7 Rab9 promoter-luciferase reporter, luminescence, 24 h; AID 485297; note: nearly all actives have a fitted effect of over 60% in size
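Luciferase signal after 10 min detection reagent at ambient indicates Rab9 promoter upregulation; stably transfected Huh7 cells were treated 24 h with compound in DMSO at 37 °C, 5% CO2.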
Each line names hits and unclear results; the compound was inactive in the other large screens. The list is not random: actives were taken first. Their share in the collection is about 7.5%. Calls come from the whole dose curve; as a rule, active = well fitted curve in the direction sought with a large enough effect; inconclusive = small, poorly fitted or top-dose-only effect, or another doubt; inactive = no such curve, though single readings can be large; an effect the other way counts as inactive or inconclusive.

N/C(=N\N=C/c1ccc(Br)cc1)N/N=C\c1ccc(Br)cc1	FLuc counter 11µM, Rab9 promoter act inconclusive
Cc1nc2ccc([N+](=O)[O-])cc2nc1C	none
CC(C)(C)OC(=O)N/N=C\c1ccc[nH]1	FLuc counter 19µM, Rab9 promoter act inconclusive
Cc1ccc(C)c(-c2cc(C(=O)N/N=C/c3cccnc3)c3ccccc3n2)c1	FLuc counter inconclusive (no result: SMN2 splice up)
CCCCCCCCCCCCC1CO1 (centres undefined)	none (no result: ELG1 genotox, FLuc counter, NPC1 prom act, Rab9 promoter act)
Cc1cc(C(=O)CN2C(=O)NC3(CCCCC3C)C2=O)c(C)n1Cc1cccs1 (centres undefined)	ELG1 genotox inconclusive, SMN2 splice up 16µM, FLuc counter 6.7µM, NPC1 prom act 4µM, Rab9 promoter act 2.8µM
COc1ccc(-c2nc(-c3cccs3)no2)cc1	ELG1 genotox inconclusive, FLuc counter 0.085µM, NPC1 prom act 0.32µM, Rab9 promoter act 0.1µM (no result: SMN2 splice up)
Cc1nn(C(=O)COc2ccccc2)c(C)c1Sc1ccccc1	none (no result: ELG1 genotox, NPC1 prom act, Rab9 promoter act)
COc1cc(C)ccc1OCC(=O)Nc1ccc2c(c1)OCO2	ELG1 genotox inconclusive, FLuc counter 7.6µM, NPC1 prom act inconclusive, Rab9 promoter act 2.8µM (no result: SMN2 splice up)
Cc1ccc(Nc2nc(C(=O)NCC3CCCO3)cs2)cc1 (centres undefined)	FLuc counter inconclusive (no result: SMN2 splice up)
O=C(CSc1nnnn1-c1ccc(Cl)cc1)NC(=O)Nc1ccc2c(c1)OCCO2	SMN2 splice up inconclusive, FLuc counter inconclusive, NPC1 prom act inconclusive, Rab9 promoter act inconclusive
CC1(C)C(=O)Nc2ccccc2N1C(=O)COc1cc(Cl)ccc1Cl	none (no result: SMN2 splice up)
COc1ccc(-c2nsc(SCC(=O)NCC3CCCO3)n2)cc1 (centres undefined)	FLuc counter 15µM, Rab9 promoter act inconclusive
O=C(/C=C/c1ccccc1)c1c[nH]c2ccccc12	ELG1 genotox inconclusive, FLuc counter 0.19µM, NPC1 prom act 0.631µM, Rab9 promoter act 0.355µM (no result: SMN2 splice up)
C=CCNC(=O)c1onc(CSc2cc(C)ccc2C)c1C(=O)O	SMN2 splice up 31.6µM
CC(C)(C)c1nnc(NC(=O)c2ccc(Cl)nc2)s1	FLuc counter inconclusive, Rab9 promoter act 4.5µM (no result: SMN2 splice up)
O=C(CNC(=O)c1ccc(Cl)cc1Cl)NCC1CCCO1 (centres undefined)	FLuc counter 24µM (no result: SMN2 splice up)
CNC(=O)C(=O)N/N=C/c1ccc(Br)cc1	FLuc counter inconclusive
COCCNC(=S)N/N=C(\C)c1ccccc1O	FLuc counter 17µM
C=CCNC(=S)NNC(=O)c1ccccc1OCC	none
Cc1scc(C(=O)N/N=C/c2ccc(OC(C)C)cc2)c1C	ELG1 genotox inconclusive, SMN2 splice up inconclusive, FLuc counter 6.7µM, Rab9 promoter act inconclusive
CCOC(=O)C1CCN(C(=O)c2cc(COc3ccc(OC)c4ccccc34)on2)CC1	ELG1 genotox inconclusive, FLuc counter 15.1µM, NPC1 prom act inconclusive, Rab9 promoter act 3.55µM (no result: SMN2 splice up)
COc1ccc(-c2cc(C(=O)N3CCCCCC3)no2)cc1	ELG1 genotox 4.6µM, FLuc counter 1.9µM, NPC1 prom act 0.4µM, Rab9 promoter act 0.45µM (no result: SMN2 splice up)
CC(=O)Nc1cccc(NC(=O)COc2ccccc2C)c1	FLuc counter 15µM (no result: SMN2 splice up)
O=Cc1ccc(C(=O)OCC(=O)Nc2ccc(F)cc2F)cc1	none (no result: SMN2 splice up)
CCOC(=O)CNC(=O)CSc1cc(C)nc2ccc(OC)cc12	ELG1 genotox inconclusive, FLuc counter 6.7µM, NPC1 prom act 4µM, Rab9 promoter act 3.2µM (no result: SMN2 splice up)
CC(C)CC(=O)Nc1ccc2c3c(cccc13)CC2	none
COc1ccccc1CNC(=O)C1CCN(S(=O)(=O)c2ccc3c(ccn3C)c2)CC1	none (no result: ELG1 genotox, SMN2 splice up, NPC1 prom act, Rab9 promoter act)
NNC(=O)C=C1CCN(c2ncc(C(F)(F)F)cc2Cl)CC1	none
Cc1cc(C(=O)N/N=C/c2cccc([N+](=O)[O-])c2)c(C)o1	FLuc counter inconclusive
CCCOc1ccc(OCCSc2nnc(N)s2)cc1	ELG1 genotox 13µM, SMN2 splice up inconclusive, FLuc counter 4.8µM, NPC1 prom act inconclusive, Rab9 promoter act inconclusive
O=C(Nc1c[nH]c(=O)[nH]c1=O)c1cc([N+](=O)[O-])cc([N+](=O)[O-])c1	none (no result: SMN2 splice up)
O=C(CSc1ncnc2c1cnn2CCc1ccccc1)Nc1cccc(C(F)(F)F)c1	FLuc counter inconclusive
CCOc1ccc(C(=O)/C=C/Nc2ccc(S(=O)(=O)N=C(N)N)cc2)cc1	ELG1 genotox inconclusive
O=C(Nc1nc(-c2ccccc2)cs1)c1ccc(Br)o1	FLuc counter 23.9µM
CCCCN1CC[C@@H]2C=CC[C@H](C(=O)OC)[C@@H]2C1=O	none (no result: SMN2 splice up, FLuc counter, NPC1 prom act, Rab9 promoter act)
COc1ccc(-c2noc(-c3ccccc3-c3ccccc3)n2)cc1OC	none
